Most compounds without a hit are left out; they make up all but 10% or so of the library.
HP1b binding inh = blocks HP1-beta chromodomain binding to methylated histone tails; AlphaScreen HP1-beta / biotin-H3K9me3 peptide binding; 390,000 tested, 0.56% active; P83916; Potency, µM (titrated, usually from 114 µM), for the others: at the top dose activity change, negative = inhibition, hits mostly inhibitors; note: nearly all actives have a fitted effect of over 70% in size
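HP1-beta protein (50 nM final) preincubated 30 min at room temperature with biotinylated H3(1-18)K9me3 peptide (50 nM) in PBS pH 7.4, 0.01% Tween-20, then compound added for 30 min. AlphaScreen streptavidin donor/nickel chelate acceptor beads (10 ug/mL final), 30 min dark, luminescence read.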
JMJD2A Tudor inh = inhibitors of human JMJD2A Tudor domain | O75164 | AlphaScreen JMJD2A-Tudor / H3K4me3 peptide binding | Potency, µM (titrated, usually from 114 µM), inactives show at the highest dose activity change, negative = inhibition, hits mostly inhibitors | 390,000 tested, 4.4% active | AID 504339; note: % is set by controls: 0 for no effect and ±100 for the full control effect; nearly all actives have a fitted effect of over 50% in size
G9a inh = blocks human histone lysine methyltransferase G9a; G9a H3K9 monomethylation, AlphaScreen, 2 h; 350,000 tested, 8.8% active; Q96KQ7; Potency, µM (top dose mostly 102 µM), inactives show at the highest dose activity, negative = inhibition, hits mostly inhibitors; note: % is set by controls: 0 for no effect and ±100 for the full control effect; nearly all actives have a fitted effect of over 75% in size
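AlphaScreen detection with an anti-monomethyl H3K9 antibody quantified product after a 2 h room-temperature reaction containing 500 nM biotinylated H3K9 peptide, 20 µM SAM and 20 nM enzyme, which had been preincubated 15 min with compound.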
BAZ2B block = BAZ2B (human) inhibition; Q9UIF8; AlphaScreen BAZ2B-H3K14Ac peptide displacement; Potency, µM (top dose mostly 114 µM), inactives show at the highest dose activity change, negative = inhibition, usual class: inhibitors; 360,000 tested, 4.4% active; note: % is set by controls: 0 for no effect and ±100 for the full control effect; nearly all actives have a fitted effect of over 60% in size
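Protein-peptide AlphaScreen: BAZ2B 50 nM, b-H3K14Ac 50 nM, 1x PBS pH 7.4 + 0.01% Tween-20. Preincubation 30 min RT; cpd 30 min RT (top 110 uM); beads 20 min RT, light-protected.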
GLS inhibitor = inhibitors of human glutaminase (GLS) | O94925 | GLS enzymatic activity, qHTS titration | Potency, µM (highest dose often 45.5 µM), for the others: at the highest dose activity change, negative = inhibition, usual class: inhibitors | 410,000 tested, 0.21% active; note: % is set by controls: 0 for no effect and ±100 for the full control effect
Target sequence (O94925 whole entry, looked up): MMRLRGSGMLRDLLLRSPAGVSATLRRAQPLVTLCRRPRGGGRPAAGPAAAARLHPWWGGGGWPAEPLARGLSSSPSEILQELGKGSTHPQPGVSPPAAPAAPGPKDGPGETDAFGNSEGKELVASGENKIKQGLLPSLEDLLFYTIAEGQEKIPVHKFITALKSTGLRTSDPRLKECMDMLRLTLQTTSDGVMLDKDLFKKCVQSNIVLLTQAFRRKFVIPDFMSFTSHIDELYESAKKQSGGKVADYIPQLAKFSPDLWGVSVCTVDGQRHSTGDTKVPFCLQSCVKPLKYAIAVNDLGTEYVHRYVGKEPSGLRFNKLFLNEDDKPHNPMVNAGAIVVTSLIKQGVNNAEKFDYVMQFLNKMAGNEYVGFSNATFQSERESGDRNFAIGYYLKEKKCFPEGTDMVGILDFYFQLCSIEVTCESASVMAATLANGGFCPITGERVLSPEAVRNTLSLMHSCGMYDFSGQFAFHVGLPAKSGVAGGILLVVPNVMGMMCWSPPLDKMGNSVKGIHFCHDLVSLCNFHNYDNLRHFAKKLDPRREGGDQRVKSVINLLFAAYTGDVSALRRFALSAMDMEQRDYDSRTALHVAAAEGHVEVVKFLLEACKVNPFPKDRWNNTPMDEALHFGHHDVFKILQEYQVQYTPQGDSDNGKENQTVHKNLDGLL
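Human kidney-isoform GLS in 45 mM KH2PO4 pH 8.2, 0.02% Tween-20, with compound, started with 1mM L-Glutamine (added stock). Glutamate oxidase/HRP/Amplex red coupled fluorescence read at start and after 30 min at RT.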
* hit, by the source's call; ! = not confirmed by another sample; [ ] = dose if it differs, or a comment. Calls come from the whole dose curve; as a rule, active = well fitted curve in the direction sought with a large enough effect; inconclusive = small, poorly fitted or top-dose-only effect, or another doubt; inactive = no such curve, though single readings can be large; an effect the other way counts as inactive or inconclusive. Potency is the fitted concentration of half-maximal effect.

Screening O=C(c1cc(-c2ccc(O)cc2)on1)N1CCN(c2ccc(F)cc2)CC1 returned HP1b binding inh 9%, JMJD2A Tudor inh inconclusive, BAZ2B block inconclusive and GLS inhibitor 9%.
Cc1oc(C(=O)O)cc1COc1cccc2cccnc12 was read as HP1b binding inh 14%, JMJD2A Tudor inh 79µM*, G9a inh 79µM*, BAZ2B block 40µM* and GLS inhibitor inconclusive.
Screening COc1ccc(CNCc2ccc3ccccc3c2)c(OC)c1 returned HP1b binding inh inconclusive, JMJD2A Tudor inh 35µM*, G9a inh 11µM*, BAZ2B block inconclusive and GLS inhibitor 1%.
`C#CCOCCOCCOCCNc1nc(N2CCN(C(=O)[C@H](CC(N)=O)n3cc(C(N)[C@@H](C)CC)nn3)CC2)nc(N2CCN(C(=O)[C@H](CCC(=O)O)n3cc([C@@H](N)CCCCN)nn3)CC2)n1` (stereo not given in full) gave HP1b binding inh 14%, JMJD2A Tudor inh 79µM* and GLS inhibitor 1%.
For O=C1CCCCc2sc(Br)c([N+](=O)[O-])c2N1 the results were HP1b binding inh 15%, JMJD2A Tudor inh -7%, G9a inh -34%, BAZ2B block -16% and GLS inhibitor -12%.
Screening COc1ccc(CC(C)N2CCN(c3cccc(C(F)(F)F)c3)CC2)cc1OC (stereo not given) returned HP1b binding inh -3%, JMJD2A Tudor inh inconclusive, G9a inh inconclusive, BAZ2B block inconclusive and GLS inhibitor 22%.
For CCN1/C(=C2\C(=O)N(C)C(=S)N2C)C=Cc2ccccc21 the results were HP1b binding inh inconclusive, JMJD2A Tudor inh -35%, G9a inh 10µM*, BAZ2B block 50µM* and GLS inhibitor inconclusive.
`CCc1ccc(NC(=O)CNC(=O)[C@@H]2Cc3ccccc3CN2)cc1` gave HP1b binding inh 14%, JMJD2A Tudor inh -12%, G9a inh 79µM*, BAZ2B block -23% and GLS inhibitor -3%.
`CCCN1CNc2c(c(=O)[nH]c(=S)n2CCc2ccc(Cl)cc2Cl)C1` gave HP1b binding inh 13% and JMJD2A Tudor inh -12%.
Screening COc1cccc(-c2nc(N3CCN(C)CC3)c3ccccc3n2)c1 returned G9a inh -4%[0.501 µM].
`CC(C)COCc1ccc(O)c2ncccc12` gave HP1b binding inh 16%, JMJD2A Tudor inh 45µM*, G9a inh -11%[59 µM], BAZ2B block 25µM* and GLS inhibitor -1%.
`CN(CC(=O)Nc1ccccc1Cl)C(=O)Cn1cc(C(F)(F)F)cc(Cl)c1=O` gave HP1b binding inh 22%, JMJD2A Tudor inh 1%, G9a inh 45µM*, BAZ2B block -2% and GLS inhibitor 1%.
For COc1ccc(-c2nc3scc(CCNS(=O)(=O)c4cccs4)n3n2)cc1 the results were HP1b binding inh 33%, JMJD2A Tudor inh -17%, G9a inh -16%[59 µM], BAZ2B block -10% and GLS inhibitor -7%.
CCN(CC)CCN(C(=O)c1ccc2c(c1)CCCC2)c1nc2c(C)cccc2s1 was read as HP1b binding inh 28%, JMJD2A Tudor inh inconclusive, G9a inh 35µM*, BAZ2B block inconclusive and GLS inhibitor -2%.
COc1ccccc1NS(=O)(=O)c1cc(N)ccc1N1CCOCC1 was read as HP1b binding inh inconclusive, JMJD2A Tudor inh -31% and GLS inhibitor -6%.
Screening CC1Cc2cc(/C(O)=C3/C(=O)C(=O)N(CCCn4ccnc4)C3c3cccc([N+](=O)[O-])c3)ccc2O1 (stereo not given) returned HP1b binding inh -4%, JMJD2A Tudor inh -29%, G9a inh 50µM*, BAZ2B block inconclusive and GLS inhibitor 6%.
Screening S=c1[nH]nc(C2CCCCC2)n1/N=C/c1ccc(Br)cc1 returned HP1b binding inh 19%, JMJD2A Tudor inh -2%, G9a inh 10µM*, BAZ2B block -3% and GLS inhibitor -18%.
For CC(C)CN(C(=O)CN(C)C(=O)Cc1c(F)cccc1Cl)c1c(N)n(CC(C)C)c(=O)[nH]c1=O the results were GLS inhibitor 3%.
Screening CCOC(=O)CNC(=O)c1cc2c(=O)oc3ccccc3c2s1 returned HP1b binding inh 26%, JMJD2A Tudor inh 13%, G9a inh 15%[59 µM], BAZ2B block 11% and GLS inhibitor -16%.
CCNC(=O)CC1C(=O)N(c2ccc(F)cc2)C(=O)N1CCOC (stereo not given) was read as HP1b binding inh 38%, JMJD2A Tudor inh 7%, G9a inh 13%[59 µM], BAZ2B block 7% and GLS inhibitor -10%.
Cc1cc(=O)[nH]c(SCC(=O)NCc2ccco2)n1 was read as HP1b binding inh -30%, JMJD2A Tudor inh 79µM*, G9a inh inconclusive, BAZ2B block inconclusive and GLS inhibitor -21%.
Screening NCCC1CCCC(CCN)N1 (stereo not given) returned HP1b binding inh 23%, JMJD2A Tudor inh -7%, G9a inh 8.9µM*!, BAZ2B block 3% and GLS inhibitor -3%.
Screening CCn1cc2nc(SCc3ccccc3F)n(Cc3ccc(C)cc3)c(=O)c2n1 returned HP1b binding inh 16%, JMJD2A Tudor inh -14%, G9a inh -7%[59 µM], BAZ2B block -2% and GLS inhibitor 1%.
`CCn1c(=O)n(CCOC)c(=O)c2c3c(sc21)CCCC3` gave HP1b binding inh 29%, JMJD2A Tudor inh 14%, G9a inh -46%[59 µM], BAZ2B block 6% and GLS inhibitor -8%.
Screening c1ccc(CCN(Cc2ccccc2)C2CCN(C3CCCC3)CC2)cc1 returned HP1b binding inh inconclusive, JMJD2A Tudor inh 2.2µM*, G9a inh 50µM*, BAZ2B block 50µM* and GLS inhibitor 8%.
`COc1cc(/C=C/C(=O)c2ccccc2O)cc(OC)c1OC` gave HP1b binding inh -32%, JMJD2A Tudor inh 50µM*, G9a inh 45µM*, BAZ2B block 56µM* and GLS inhibitor 18%.
`Cc1cccc(-n2c(O)c(C=Nc3ccc(O)cc3)c3ccccc3c2=O)n1` gave HP1b binding inh 10%, JMJD2A Tudor inh -24%, G9a inh 50µM*, BAZ2B block inconclusive and GLS inhibitor 18%.
Screening O=C(c1ccco1)N1CCN(C(=O)c2cc3c(s2)-c2ccccc2OC3)CC1 returned HP1b binding inh 58%, JMJD2A Tudor inh -4%, G9a inh 45µM*, BAZ2B block inconclusive and GLS inhibitor 0%.
Screening Cc1cc(C)cc(OCC(=O)Nc2ccc(N3CCCC3)cc2)c1 returned HP1b binding inh -36%, JMJD2A Tudor inh inconclusive, G9a inh -11%[59 µM], BAZ2B block -30% and GLS inhibitor 0%.
`Cc1cc(OCc2n[nH]c(=S)n2-c2ccccc2)ccc1Cl` gave HP1b binding inh 8%, JMJD2A Tudor inh inconclusive, BAZ2B block -7% and GLS inhibitor 13%.
CCN(Cc1ccccc1)C(=O)CCS(=O)(=O)c1cc2c(cc1Cl)NC(=O)CO2 was read as HP1b binding inh 50%, JMJD2A Tudor inh -4%, G9a inh 50µM*!, BAZ2B block 4% and GLS inhibitor -7%.
`COc1ccc(CCNC(=O)CN(C2CCCCC2)S(C)(=O)=O)cc1OC` gave HP1b binding inh 19%, JMJD2A Tudor inh -30%, G9a inh 32µM*, BAZ2B block 45% and GLS inhibitor -3%.

Source: PubChem
